The campaign covered roughly 150,000 compounds. About 540 (0.36%) showed an effect of 50% or more. Shown is part of a subset that was picked to be rich in strong results.
Each molecule was assayed on Plasmodium falciparum (assay: Primary screen in NF54 nanoGlo assay, in single point, at 2uM, 72h; a lower Z score goes with more inhibition). Settings: timepoint 72 hour.
Format: functional, Erythrocyte
With `C[C@H](NS(=O)(=O)c1cccc2nsnc12)c1nncn1C` the “% Inhibition” value was -8% and the Z score was 1.65. `CCn1c(CCc2cccc(NC(=O)Nc3ccccc3)c2)nc2ccccc21` was tested, and the “% Inhibition” value was 1% and the Z score was -0.11. With `O=C(Nc1cccc(Cl)c1)Nc1nnc2cccc(Cl)n12` the “% Inhibition” value was -18% and the Z score was 2.03. For `CNc1nc(NCCc2ccccc2)nc2ccccc12`, the “% Inhibition” value was 83% and the Z score was -8.48. `COc1cc(C(=O)Nc2scnc2C)cc(OC)c1OC` was tested, and the “% Inhibition” value was 45% and the Z score was 0.11. In the case of `Cc1ccc(CNC(=O)NCC(=O)N2CCC=C(F)C2)cc1`, the “% Inhibition” value is reported as 0% and the Z score is reported as 0.03. In the case of `CC(C)Cc1cnc(NC(=O)N[C@@]2(C)CCOC2)s1`, the “% Inhibition” value is reported as 8% and the Z score is reported as -1.23. `CCc1cc(NC(=O)C2CN(C(=O)C3CCCCC3)C2)n(C)n1` was tested, and the “% Inhibition” value was -13% and the Z score was 2.45. In the case of `CC(=O)c1cccc(-c2ccc3c(cnn3CC(=O)Nc3ccnn3C)c2)c1`, the “% Inhibition” value is reported as -12% and the Z score is reported as 1.94. `Cc1nc(CC(=O)Nc2cc(C3CC3)nn2-c2ccccc2)cs1` was tested, and the “% Inhibition” value was 38% and the Z score was -0.78. With `O=C(NC(C1CC1)C1CC1)c1coc(COc2cccc(F)c2)n1` the “% Inhibition” value was -6% and the Z score was 1.01. With `Cc1ccc(C(=O)Nc2cc(C(=O)N3CCCCC3C)cc(C(=O)N3CCCCC3C)c2)cc1` (stereo not drawn) the “% Inhibition” value was 6% and the Z score was -0.87. For `CCc1ccc(/C=C/c2c[nH]c3ccccc23)[n+](CC)c1`, the “% Inhibition” value was 93% and the Z score was -8.52. `CCN1CCN([C@H]2CCN(c3ccnc4c(F)cc(Cl)cc34)C2)CC1` was tested, and the “% Inhibition” value was 11% and the Z score was -1.82. `COc1cc2c(cc1-c1nccn1Cc1noc(C(C)C)n1)OCO2` was tested, and the “% Inhibition” value was 5% and the Z score was -0.45. In the case of `CN(C)c1cncc(-c2cc(O)cc(CC[C@H]3CCCCN3)c2)n1`, the “% Inhibition” value is reported as -2% and the Z score is reported as 0.33. With `CCOc1cc(C(c2c(C)n(C)n(-c3ccccc3)c2=O)c2c(C)n(C)n(-c3ccccc3)c2=O)ccc1OCc1ccccc1` the “% Inhibition” value was 75% and the Z score was -5.78. With `Nc1nnnn1CC(=O)N[C@H]1CC(=O)Nc2ccccc21` the “% Inhibition” value was 10% and the Z score was -1.71. With `CC[n+]1c(/C=C/N(C)c2ccccc2)oc2ccc(-c3ccccc3)cc21` the “% Inhibition” value was 88% and the Z score was -9.92. With `Cc1onc(-c2ccccn2)c1C(=O)NC1CCCCC1` the “% Inhibition” value was 12% and the Z score was -2.28. With `Cc1cc(O)nc([C@H](C)N(C)CC2CCOCC2)n1` the “% Inhibition” value was -12% and the Z score was 1.59. In the case of `COc1cccc(NC(=O)Cn2c(C)ccc(NS(=O)(=O)c3ccc(C)cc3)c2=O)c1`, the “% Inhibition” value is reported as 74% and the Z score is reported as -9.85. `CS(=O)(=O)CCc1ccc(N[C@H]2CCc3ccc(F)cc32)cc1` was tested, and the “% Inhibition” value was -8% and the Z score was 1.03. For `CCOc1cc2c(cc1CN1CCN(C)[C@]3(CCC(=O)N(C)CC3)C1)CCC2`, the “% Inhibition” value was -10% and the Z score was 1.92. With `O=C(c1ccccc1)c1ccc(O)c(CN2CCCN(c3ccc(C(F)(F)F)cn3)CC2)c1O` the “% Inhibition” value was 84% and the Z score was -8.75. In the case of `COc1ccc(S(=O)(=O)c2c(N)n(Cc3ccc(C)cc3)c3nc4ccccc4nc23)cc1`, the “% Inhibition” value is reported as -6% and the Z score is reported as 0.56. In the case of `Cc1nccc(-c2cc(O)cc(CC[C@H]3CCCCN3)c2)n1`, the “% Inhibition” value is reported as -12% and the Z score is reported as 2.52. In the case of `CNC(=O)c1ccc(NC2CC3CC3C2)nn1` (stereo not drawn), the “% Inhibition” value is reported as 6% and the Z score is reported as -0.99. With `CC(C)[C@@H](C(=O)NCc1cccc(C(F)(F)F)c1)N1CCCS1(=O)=O` the “% Inhibition” value was -4% and the Z score was 0.83. `FC(F)(F)c1ccc(-c2nc(Cn3ccnn3)co2)cc1` was tested, and the “% Inhibition” value was 89% and the Z score was -0.03. For `Cc1cc(C(=O)Nc2cccc(C(F)(F)F)c2)cc2c1N(C)S(=O)(=O)c1ccccc1-2`, the “% Inhibition” value was -3% and the Z score was 0.47. With `Cc1nc(-c2ccccc2)cc(N2CCN(CCc3ccccc3)CC2)n1` the “% Inhibition” value was 0% and the Z score was 0. `Cc1noc2ncnc(N3CCCC[C@H]3c3nccs3)c12` was tested, and the “% Inhibition” value was -7% and the Z score was 0.7. For `CCCN1CCn2nc(-c3nc4cc(OC)ccc4[nH]3)cc2C1`, the “% Inhibition” value was -3% and the Z score was 0.27. For `Cn1cc(NC(=O)c2cc3ccccc3o2)ccc1=O`, the “% Inhibition” value was -4% and the Z score was 0.73. `COc1ccccc1N(Cc1ccccc1)C1=NC(=[N+](Cc2ccccc2)c2ccccc2OC)c2ccccc21` was tested, and the “% Inhibition” value was 73% and the Z score was -6.15. `O=C(ON1C(=O)CCC1=O)c1cc2ccccc2[nH]1` was tested, and the “% Inhibition” value was 61% and the Z score was -0.88. For `Cc1cnccc1NCCNC1CCN(c2ccc(Cl)cc2)CC1`, the “% Inhibition” value was 99% and the Z score was -17.94. In the case of `O=C(NCc1cccnc1)c1coc(CN(Cc2ccccc2)Cc2ccccc2C(F)(F)F)n1`, the “% Inhibition” value is reported as 0% and the Z score is reported as 0.02. In the case of `O=C(Cn1ccc([C@H]2CCCNC2)n1)NCc1c(F)cccc1Cl`, the “% Inhibition” value is reported as 0% and the Z score is reported as -0.03. For `COc1ccc2c(c1)OC13CCN(C)CC1C2C(C(=O)c1ccccc1OC)C(=O)N3` (stereo not drawn), the “% Inhibition” value was 58% and the Z score was -6.85. In the case of `CCOc1cccc2[nH]cc(CC(=O)N[C@H](c3nccn3C)C3CC3)c12`, the “% Inhibition” value is reported as 7% and the Z score is reported as -0.9. `COc1cc(C)c2[nH]c3c(c(=O)c2c1)CN(CC(=O)Nc1ccc2c(c1)OCO2)CC3` was tested, and the “% Inhibition” value was 44% and the Z score was -0.61. In the case of `COc1c2c(cc3c1[C@H](CC(=O)Cc1ccccc1)[N+](C)(C)CC3)OCO2`, the “% Inhibition” value is reported as -1% and the Z score is reported as 0.08. With `COc1cccc(-c2nc(C)c(C(=O)Nc3cccc4[nH]ccc34)s2)c1` the “% Inhibition” value was -1% and the Z score was 0.1. `CC(C)(C)OC(=O)N1CC2CC1CCC2=O` (stereo not drawn) was tested, and the “% Inhibition” value was -3% and the Z score was 0.51. `CCS(=O)(=O)CCNC(=O)c1ccnc(C(C)C)n1` was tested, and the “% Inhibition” value was -4% and the Z score was 0.73. In the case of `O=C(c1cccc(C#Cc2ccccc2)c1)N1CCN(C(c2ccccc2)c2ccccc2)CC1`, the “% Inhibition” value is reported as -8% and the Z score is reported as 1.42. `COC(=O)C1(NC(=O)OC(C)(C)C)CC(CN2CCN(C)CC2)C1` (stereo not drawn) was tested, and the “% Inhibition” value was 10% and the Z score was -2.05. `COc1ccc(-c2ccnc(N[C@H]3CCN(C4CCOCC4)C3=O)n2)cc1` was tested, and the “% Inhibition” value was -13% and the Z score was 2.48. With `CCC1(N2CCOCC2)CCN(c2ncc(C(F)(F)F)s2)CC1` the “% Inhibition” value was 12% and the Z score was -1.55. `O=C(C1CCC(C2CC2)N1)N1CCC2(CCc3ccccc3C2=O)CC1` (stereo not drawn) was tested, and the “% Inhibition” value was 1% and the Z score was -0.19. In the case of `COC(C(=O)N1C[C@H](C(=O)O)[C@@H](c2ccc(Br)cc2)C1)C1CC1` (stereo partly drawn), the “% Inhibition” value is reported as -1% and the Z score is reported as 0.13. `CCC1=Nc2ccccc2N=C(NC(=O)C(C)C)[C@H]1c1ccc(F)cc1` was tested, and the “% Inhibition” value was 64% and the Z score was -2.85. In the case of `CCN(CC)Cc1cn2ccccc2c1C#N`, the “% Inhibition” value is reported as -12% and the Z score is reported as 1.72. `CC(Cc1ccccc1Cl)C(=O)NC1CCN(C(=O)Nc2ccccc2)C1` (stereo not drawn) was tested, and the “% Inhibition” value was -1% and the Z score was 0.11. In the case of `Cc1nncn1C1CCN(S(=O)(=O)c2ccc(Cl)cc2)CC1`, the “% Inhibition” value is reported as -11% and the Z score is reported as 1.89. With `CNc1ncc(C(=O)N2CCC[C@H](C(=O)c3cc(C)c(OC)c(C)c3)C2)cn1` the “% Inhibition” value was 4% and the Z score was -0.72. In the case of `Nc1c(S(=O)(=O)c2ccc(Cl)cc2)c2nc3ccccc3nc2n1Cc1ccc(Cl)cc1`, the “% Inhibition” value is reported as -9% and the Z score is reported as 0.81. For `Cc1ccc(S(=O)(=O)N2CCO[C@@H](COc3ccccc3)C2)c(C)c1NS(C)(=O)=O`, the “% Inhibition” value was 0% and the Z score was 0.05. In the case of `Cc1n[nH]nc1-c1nc(-c2ccncc2)nn1[C@H]1CCS(=O)(=O)C1`, the “% Inhibition” value is reported as -6% and the Z score is reported as 0.87. With `CN(C)CCNS(=O)(=O)c1c[nH]c2c(Br)cccc12` the “% Inhibition” value was 31% and the Z score was -3.96. In the case of `C[C@@H](CN)N(C)c1ccnc2cc(Br)cnc12`, the “% Inhibition” value is reported as 99% and the Z score is reported as -17.88. `Cc1ccc(S(=O)(=O)c2c(NS(=O)(=O)c3ccc(Cl)cc3)n(-c3cc(C)cc(C)c3)c3nc4ccccc4nc23)cc1` was tested, and the “% Inhibition” value was -6% and the Z score was 0.5. With `Oc1nc(-c2cccnc2)sc1-c1ccccc1` the “% Inhibition” value was -2% and the Z score was 0.32. `COC(=O)[C@H](CS(=O)(=O)Nc1cc(C)n(C)n1)c1ccccc1` was tested, and the “% Inhibition” value was 3% and the Z score was -0.46. In the case of `NC1CCC(C(=O)NCC2(c3ccccc3Cl)CCOCC2)C1` (stereo not drawn), the “% Inhibition” value is reported as 8% and the Z score is reported as -1.21. `CCOC(=O)NCCC(=O)NCCC[C@H]1CCCCO1` was tested, and the “% Inhibition” value was -4% and the Z score was 0.49. With `COc1cc(C(=O)NCc2cccnc2)ccc1OCC(=O)Nc1cccc(C(F)(F)F)c1` the “% Inhibition” value was 3% and the Z score was -0.33. In the case of `CCc1noc(C)c1C(=O)Nc1sc2c(c1C(N)=O)CCCCC2`, the “% Inhibition” value is reported as -23% and the Z score is reported as 2.07. For `Clc1cnn(CCN2CCc3onc(-c4cccc5ccccc45)c3C2)c1`, the “% Inhibition” value was -5% and the Z score was 0.7. For `CCCc1nnsc1C(=O)N1CCc2nc(NC(=O)OCC)sc2C1`, the “% Inhibition” value was -5% and the Z score was 1.08. In the case of `C=C1C(C)C2C(Cc3c[nH]c4ccccc34)NC(=O)C23C(=O)CC(O)C(O)CC(C)C/C=C/C3C1O` (stereo not drawn), the “% Inhibition” value is reported as 67% and the Z score is reported as -7.59. For `CCCN1C(=O)c2ccccc2N2C(=O)CC[C@@]12C(=O)Nc1nc(C)cs1`, the “% Inhibition” value was 2% and the Z score was -0.31. For `COc1ccc([C@@H]2C=C(c3ccc(Cl)cc3)N=C3NC(N4C(=O)c5ccccc5C4=O)=NN32)cc1`, the “% Inhibition” value was -6% and the Z score was 0.61. For `CCNC(=O)N[C@H]1CCN(C2CCCCCC2)C1`, the “% Inhibition” value was 1% and the Z score was -0.09. With `O=C(c1cc(-c2ccco2)n[nH]1)N1CCC(Oc2ccccn2)CC1` the “% Inhibition” value was -4% and the Z score was 0.71. `NC1CCOC(C2CCCCN2S(=O)(=O)c2ccc(C(F)(F)F)s2)C1` (stereo not drawn) was tested, and the “% Inhibition” value was 4% and the Z score was -0.63. In the case of `COc1ccc2nc(O)c(CCC(=O)N3CCCC3)cc2c1`, the “% Inhibition” value is reported as -20% and the Z score is reported as 3.74. `CCOc1cc(CNc2cc(C)ccc2C)cc(Br)c1OCC(=O)Nc1ccccc1` was tested, and the “% Inhibition” value was -2% and the Z score was 0.3. In the case of `CC1(C(=O)Nc2n[nH]c3cc(F)ccc23)CC2CCC1O2` (stereo not drawn), the “% Inhibition” value is reported as -7% and the Z score is reported as 1.08. For `COc1cc2c(cc1OC)CN(C(=O)c1ccc(N3CCOCC3)nc1)CC2`, the “% Inhibition” value was 2% and the Z score was -0.32. In the case of `CC=Cc1ccc(OCC(=O)Nc2cccc(NC(=O)Nc3ccccc3)c2)c(OC)c1`, the “% Inhibition” value is reported as -7% and the Z score is reported as 0.59. For `O=C(CCc1cn(-c2ccccc2)nc1-c1ccc2c(c1)OCO2)NC[C@H]1CCCO1`, the “% Inhibition” value was 0% and the Z score was 0.04.

From ChEMBL document CHEMBL4888484, “Replenishing the malaria drug discovery pipeline: Screening and hit evaluation of the MMV Hit Generation Library 1 (HGL1) against asexual blood stage Plasmodium falciparum ,using a nano luciferase reporter read-out” (2022)
